Data taken from the supplement of paper PMC3334620.
In all, about 33,000 sequences were measured (“E-score (-0.5 to 0.5)”: median about -0.0059, highest 2% from about 0.26 on). For the sample, the highest values were picked, then their nearest neighbours and some sequences at random.

Each sequence was assayed against T1, Cin5 (UniProt P40917) (assay: PBM E-score (8-mer binding enrichment) (E-score (-0.5 to 0.5)); higher = stronger / more preferred TF binding). Details: protein concentration: 100 nM; construct: GST-full length.
T1 sequence: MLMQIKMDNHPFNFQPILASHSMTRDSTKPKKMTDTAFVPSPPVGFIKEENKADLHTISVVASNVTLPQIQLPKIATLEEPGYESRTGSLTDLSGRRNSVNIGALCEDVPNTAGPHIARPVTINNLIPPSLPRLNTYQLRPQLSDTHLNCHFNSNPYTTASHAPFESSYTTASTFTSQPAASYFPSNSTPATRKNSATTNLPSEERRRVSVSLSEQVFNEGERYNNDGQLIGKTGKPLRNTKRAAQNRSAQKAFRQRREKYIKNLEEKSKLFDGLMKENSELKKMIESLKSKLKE
Procedure: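 Universal 'all 10-mer' protein binding microarrays (Agilent AMADID 015681) probed with GST-tagged S. cerevisiae TFs (full-length or DBD) made by in vitro transcription/translation (PURExpress), about 100-200 nM. Bound TF was detected with fluorescent anti-GST. Each ungapped 8-mer (which stands for itself and its reverse complement) is scored by the PBM enrichment score (E-score), a modified Wilcoxon-Mann-Whitney statistic from -0.5 to +0.5, computed with the Universal PBM Analysis Suite. Scale: above 0.35 generally sequence-specific binding.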

Sequence | PBM E-score
GATTCTCC | -0.134
ACACATAC | 0.0411
ATGCCCCA | -0.0481
CCGCTTAG | -0.0568
CAATACAG | 0.0431
ATTGATTA | 0.317
CACTATGG | -0.15
AAAGATAT | 0.3
CGAATTAC | 0.0723
AGGCCAAC | -0.251
AAGATATC | 0.207
ATAAATAG | 0.102
ATGCTTGA | 0.133
CCGTTACG | 0.0353
ACGCACTA | 0.0242
TACGTAAA | 0.302
ATAAGAAA | 0.156
AGATTATG | 0.248
CCTTACTA | 0.0454
CTGTGATA | 0.0273
GAATGTGA | 0.00014
GTACTTCA | 0.279
CGTGAGTA | 0.0731
CGAAATGA | 0.19
ATAAATAT | 0.226

Sequence | PBM E-score
CTCACGCC | -0.0928
GTGACATA | 0.303
ATACCATA | 0.259
AATAATAT | 0.356
CTATATTC | 0.0546
CCGCGCGC | 0.0301
GAGGGCCC | -0.254
CAAGTCCG | -0.109
CGTCCTCC | -0.139
AAACATGA | 0.131
AACCTAGG | -0.0368
GAGTATAA | 0.181
AGGCCACG | -0.155
ACTAATAG | 0.277
ATTGGGTA | 0.0825
CACGATAG | 0.139
CAGTAACC | -0.021
ACTAAGCA | 0.241
CGGAGCTC | -0.269
CTAGCTAA | 0.0272
ATACAGGG | 0.121
CCCGCGCG | 0.138
AACTCGGC | 0.121
AATGGCAT | 0.32
GGTATCAC | 0.0115

Sequence | PBM E-score
CCCCCCCA | -0.464
CCGCGCGG | 0.307
CCGTAAGC | 0.332
CTAAGCTA | 0.162
TCCTCGAA | 0.043
GAACCCAC | 0.121
ACGATTAG | 0.158
GAATAAAA | 0.0288
AAATGAGA | 0.128
AGGTATAT | 0.193
ACTAAAGA | -0.0785
CACTAATA | 0.158
GTGGGAAC | -0.144
ATTATCTC | 0.306
CTGCTGTC | -0.0623
AACCCATT | 0.114
CTCAGGTA | 0.0217
GATGGTAA | -0.0229
AAGAGTCA | -0.12
CAAATGTA | 0.268
ATCCGCGA | 0.015
ATCCTTCC | -0.2
ATTCCACA | 0.266
GTTACGGA | -0.122
CCTAGAGA | -0.119

Sequence | PBM E-score
GTGATCGA | 0.273
AAATATTA | 0.315
ACATGGTG | 0.0908
CCCATTCA | 0.214
GGCTTTTA | -0.223
CCTCCGAG | -0.16
GAAGATTA | 0.197
AGAGCGCA | -0.168
AATTGGGG | 0.0653
ACTCGCGA | 0.214
CCCATCAG | -0.165
GACTACCC | -0.127
GAATGAGA | 0.115
GGTGGGAC | -0.313
GCATAAGA | 0.0468
ATGCTTCG | -0.0239
ATTAACTA | 0.272
GACAGTCA | -0.165
CAACGTAA | 0.204
AACGTAAT | 0.421
AAGCTTAG | 0.306
CGAACAAG | -0.0215
CATCTCAA | 0.0545
ATGCTTAA | 0.146
ATTATGTA | 0.42

Sequence | PBM E-score
AGCAATTC | 0.0771
ATTATTAG | 0.0574
AGTTTTTG | 0.107
ATAATTTC | 0.136
CTTATACA | 0.0656
AGTCTCAG | -0.123
CTGTCAGC | 0.148
ATGTGGTG | 0.114
ACTATTAT | 0.137
AGTCAACT | -0.157
GCCGCGAC | -0.086
CCCCCCTC | -0.465
ATTTTCCG | 0.329
GAATCGCA | -0.0879
CGCCAAAC | -0.072
CGAATGAC | 0.275
GCTAATAC | 0.153
AATTCACA | 0.258
AACAATTA | 0.295
ACGTAAAG | 0.191
ACATAAGG | 0.194
CCCCATCC | 0.00185
GAATCTGA | -0.0334
TTATTAAA | 0.278
AATGATAA | 0.227

Sequence | PBM E-score
GGAACCCA | -0.0933
CAGTTACC | -0.0935
ATAAGAAC | 0.31
TATCTCCA | 0.112
GAAGAATC | 0.00251
GTAACCCA | 0.234
CAAGAACA | -0.0469
GCAAGCAA | 0.00274
AAATGGAA | 0.0906
CAGATTCC | -0.0124
ATAGCCAC | -0.0146
TAATCATA | 0.326
CAAAGACG | -0.0507
ACGTCAGT | -0.12
CGTCTCTA | -0.21
AGTGAGTA | 0.284
CTATATAC | 0.313
GTACCGGA | -0.00967
AGCGATTA | 0.127
GAATTATC | 0.145
TAAGCGTA | 0.126
GATGATTA | 0.23
CGCAACTA | 0.267
TAATATAA | 0.355
GACATAGC | 0.0934

Sequence | PBM E-score
AACACTTA | 0.154
ACACCTCG | 0.0498
ACCAATAT | 0.323
ATTTTCCC | 0.0377
CAACATAG | 0.0889
TGGAACAA | 0.0669
CAATATGA | 0.118
CGAAGACA | -0.0454
GGCTGCAA | -0.0216
GCAGTACC | -0.0675
ATATTATG | 0.379
GCCTAAGC | -0.181
CCCTGCAA | -0.132
CTTTGATA | 0.116
AATATAGC | 0.0896
ACGCATAA | 0.0967
AATCGAGA | 0.171
ATAATAGA | 0.221
AATATGAT | 0.297
ACAATTAT | 0.205
GAGAAGAC | -0.0329
CCACTTAC | 0.303
ATAGTAAC | 0.182
AACCGAAC | -0.0782
